This is a sample that favours compounds with a hit; in the whole collection about 4.3% have one here.
Anthrax LF prot – Bacillus anthracis LF protease inhibitors, primary screen, biochemical, multiplex microsphere, MLPCN library; multiplex microsphere protease cleavage assay; AID 588501, 2011; Lethal factor (Bacillus anthracis), P15917; inhibition, % at 10 µM; 360,000 tested, 0.12% active; also: plate controls were buffer without enzyme for full effect and enzyme alone for no effect
BoNT-A LC inh2 – BoNT/A light chain protease inhibitors, primary screen, biochemical, flow cytometry, MLPCN library | 360,000 tested, 0.17% active | Botulinum neurotoxin type A light chain protease (Clostridium botulinum A str. ATCC 3502) | multiplex microsphere protease substrate cleavage | inhibition, % at 10 µM; also: plate controls were buffer without enzyme for full effect and enzyme alone for no effect
Bead autofluor – compound fluorescence in toxin protease inhibitor counterscreen; fluorescence intensity (no concentration beside the values); 360,000 tested, 3.1% active; AID 624483; compound autofluorescence counterscreen, microsphere flow cytometry; stronger effect = higher value; in the data active = fluorescence intensity above about 16000; inconclusive = no clear call, values can overlap the other calls
BoNT F protease – BoNT/F light chain protease inhibitors, primary screen, biochemical, flow cytometry, MLPCN library | Multiplex microsphere protease cleavage assay | inhibition, % at 10 µM | 360,000 tested, 0.22% active | AID 588497, 2011; in the data active = inhibition above about 35%, passing the limit was not always enough; inconclusive = no clear call, values can overlap the other calls; also: plate controls were buffer without enzyme for full effect and enzyme alone for no effect
MazF activator – activators of E. coli MazEF toxin-antitoxin RNase, primary screen, biochemical, fluorescence, uHTS; 350,000 tested, 0.32% active; AID 504720, 2011; activation, % at 20 µM; Endoribonuclease toxin MazF (Escherichia coli (strain K12)), P0AE70; FAM/BHQ RNA-DNA oligo cleavage fluorescence, 5 h; in the data active = activation above about 50%
Target sequence (P0AE70 whole entry, looked up): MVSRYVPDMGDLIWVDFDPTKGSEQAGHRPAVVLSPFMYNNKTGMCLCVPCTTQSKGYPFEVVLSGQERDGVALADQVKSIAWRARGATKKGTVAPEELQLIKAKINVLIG
PfHsp40 yeast – rescue of yeast from PfHsp40 toxicity, primary screen, S. cerevisiae, ATP luminescence. S. cerevisiae expressing PfHsp40, growth rescue. growth rescue, % at 12.5 µM. 340,000 tested, 0.68% active. AID 504582, 2011; in the data active = growth rescue above about 28%, passing the limit was not always enough; inconclusive = no clear call, values can overlap the other calls;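 also: yeast W303a lacking pdr1 and pdr3 grown in galactose medium; growth measured after three days at 30 °C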
Numbers without * were called inactive; ? = inconclusive; / = no result given. Rule as the data show it, unless noted: active = inhibition above about 30%; inconclusive = no clear call, values can overlap the other calls; inactive = below that.

SMILES | Anthrax LF prot | BoNT-A LC inh2 | Bead autofluor | BoNT F protease | MazF activator | PfHsp40 yeast
CCOc1ccc(Nc2nc(N3CCOCC3)nc(N3CCOCC3)n2)cc1 | / | / | / | / | 2 | 6
CSc1ccccc1NC(=O)Nc1ccc(Cl)cc1 | -10 | 9 | 20588* | 8 | -20 | 1
COc1ccc(C(=O)NNC(=S)NC(=O)c2ccc(Cl)cc2)cc1 | / | / | / | / | 4 | 11
Cc1cccc(C)c1NC(=O)N1CCC(c2nc3ccccc3o2)CC1 | 1 | ? | 23165* | 0 | 4 | 1
CCCN1C(=O)/C(=C/c2c(NCCCOC(C)C)nc3c(C)cccn3c2=O)SC1=S | 8 | 15 | 4542 | 35* | 436* | 0
CCCN(CCC)C(=O)c1ccc2c(c1)OCO2 | 2 | 0 | 9695 | 2 | -3 | 2
CC(C)N1CCN(c2ccc(OC[C@H]3CO[C@](Cn4cncn4)(c4ccc(Cl)cc4Cl)O3)cc2)CC1 | -6 | 0 | 5587 | -8 | 5 | 222*
O=C(CSc1nnc(-c2cccnc2)o1)Nc1nccs1 | -1 | -5 | 6445 | -1 | 7 | 1
Cc1sc(NC(=O)C2CCCCC2C(=O)O)c(C(N)=O)c1C (stereo unspecified) | -1 | 1 | 23098* | -1 | -22 | 0
COc1ccc(-c2csc(-c3cc4ccccc4oc3=N)n2)cc1 | 16 | 39* | 2740 | 4 | 5 | 0
COc1ccc(OC)c(S(=O)(=O)CC(O)CS(=O)(=O)c2ccccc2)c1 (stereo unspecified) | 0 | -2 | 5872 | -7 | 2 | 0
COC(=O)COc1ccc(S(=O)(=O)Nc2ccc3c(c2)OCCO3)cc1Cl | -4 | 5 | 20964* | 5 | 11 | 1
O=C(CNS(=O)(=O)c1ccccc1)N/N=C/c1ccccc1[N+](=O)[O-] | -15 | -9 | 4147 | ? | 11 | 2
N#C/C(=C\c1ccc2c(c1)OCO2)C(=O)NCc1ccco1 | -3 | 0 | 4790 | -1 | -1 | 53*
O=C(NC1CCCC1)C1c2ccccc2OCC(=O)N1Cc1ccc2c(c1)OCO2 (stereo unspecified) | -13 | -2 | 4157 | -7 | / | /
Cc1cc(C(=O)CCC(=O)NCC(=O)Nc2c(C)cccc2C)c(C)s1 | 5 | -6 | 7029 | -7 | -2 | 1
O=C(NCc1ccco1)c1cc(C(=O)C2CC2)c[nH]1 | 1 | ? | 21145* | -3 | 2 | -1
CC(=O)n1cc(C2CC(=O)OC3=C2CC(=O)C(C)(C)C3)c2ccccc21 (stereo unspecified) | -6 | 0 | 3848 | -3 | 32 | /
c1ccc(CNc2c(C3CCNCC3)nc3scc(-c4ccccc4)n23)cc1 | -3 | 0 | 5476 | 4 | / | /
O=C(NC(=S)Nc1nc(-c2ccc(Br)cc2)cs1)c1cccnc1 | -2 | -1 | 23721* | -2 | -1 | 0
O=C1CCN(Cc2ccccc2)C(=O)N1 | -4 | 0 | 4182 | 2 | 8 | 0
O=C(CCNC(=O)c1ccc(Br)o1)NCc1ccccc1Cl | 1 | 1 | 9771 | 2 | 1 | 1
O=C(NCCc1ccc(F)cc1)Nc1ccccc1Cl | -1 | 0 | 5359 | 1 | 2 | -1
COc1ccc(-c2ccc(SCC(=O)NCc3ccco3)nn2)cc1 | -2 | -2 | 24470* | -4 | -4 | 0
CCOC(=O)/C(C#N)=C/C=C1/C=CC=CN1C | ? | 2 | 3559 | 38* | -9 | -1
CC1CC2(C)Oc3ccccc3C3OCC1(CO)C(C)C32 (stereo unspecified) | -10 | 4 | 19211* | 2 | 0 | 0
